# System: ACVRL1
# Conditions: concentration: 1 μM, replicates: in singlicate; n = 1
# 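Further: KINOMEscan kinase panel screen.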
row,Compound,%Inh
1,Cc1cccc(-c2cc(-c3c[nH]nc3-c3ccccn3)ccn2)c1 [GW679395],0%
2,Cc1ccc(Oc2ccc(Nc3ncnc4cc[nH]c34)cc2C)cn1,0%
3,O=C1NC(=O)C(c2ccccc2)=C1Nc1cccc(O)c1 [SB-390534],0%
4,CCS(=O)(=O)c1ccc(OC)c(Nc2ncc(-c3ccc(F)cc3)o2)c1.Cl [GW591947],0%
5,Cl.c1ccc(Cn2cnc3cc(Nc4ncnc5ccccc45)ccc32)cc1 [GW272142],0%
6,CN(C)c1cc(-c2ccc3c(N)n[nH]c3c2)nc(N)n1 [GSK2219329],0%
7,Cc1nn2c(=O)cc(N3CCOCC3)nc2n1Cc1cccc(Cl)c1Cl [GSK2342769],42%
8,Nc1nc(-c2ccccc2F)c(-c2ccnc3ccccc23)s1 [GW560459],0%
9,COc1ccc(-n2cnc3c(N)ncnc32)cc1 [SKF-97236],10%
10,COc1cccc(C2=C(Nc3cccc(C(=O)O)c3)C(=O)NC2=O)c1 [SB-390770],4%
11,COc1cc2nccc(Nc3cccc(Oc4ccccc4)c3)c2cc1OC.Cl [GW284543],0%
12,CCCC(=O)Nc1n[nH]c2ncc(-c3cccc4ccccc34)cc12 [SB-642057],59%
13,CCc1nc(-c2cccc(C)c2)c(-c2ccncc2)s1,5%
14,O=C(Nc1ccc2c(c1)OCO2)NC1CCN(c2ccnc(NCc3ccc(F)cc3)n2)CC1 [GSK1379859],0%
15,Cc1ccc(-c2ccc3c(ccc4sc5c(c43)NC[C@@H](C)N=C5N(C)C)n2)cn1,12%
